Experimental findings from PubChem BioAssay (NCATS) are described below.

Records with an inconclusive call do not appear. Where a call stands in place of a potency, no number is given. Calls of active or inactive are those of the source. The call rests on the fitted dose curve; in most records, active means well fitted curve in the direction sought with a large enough effect; inconclusive means small, poorly fitted or top-dose-only effect, or another doubt; inactive means no such curve, though single readings can be large; an effect the other way counts as inactive or inconclusive.

The first experiment can be described thus: qHTS for Inhibitors of Plasmodium falciparum (DD2) proliferation (AID 504314). Further: potency means the concentration at half of the fitted maximal effect. As to conditions: P. falciparum Dd2 in erythrocytes, SYBR Green growth, 72 h; series mostly up to 1.12 µM. A digest of the protocol:
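Parasite proliferation measured as SYBR Green signal from Plasmodium DNA, mature erythrocytes lacking DNA. 72 h incubation, 37C; activity scaled between vehicle and 0.29 uM artemisinin, with correction from vehicle-only plates.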
For orientation: qHTS replaces the single test concentration by a dilution series.
As to `CCCC[C@]12Cc3c(ccc4ccccc34)[C@H](O1)C1=C(O2)C(=O)c2ccccc2C1=O`, the Potency was 1.69 µM (active).
The same measure, in the same setting: to `C[C@H]1Cc2c(-c3ccccc3)nc3c(c2CO1)CN(S(=O)(=O)c1ccc(C#N)cc1)CC3` belongs “inactive”.
Still for that read-out and setting: under `COC/C=C/C1=CC2=CC(=O)C(C)(OC(=O)c3cnc4ccccc4n3)C(=O)C2=CN1CCN1CCOCC1` (centres undefined) stands “inactive”.
Still for that read-out and setting: to `COc1ccc(N2C=C3C(=O)C(C)(OC(=O)CCc4ccccc4)C(=O)C=C3C=C2c2ccc(C#N)cc2)cc1` (centres undefined) belongs “inactive”.

A further experiment in a line: qHTS for Inhibitors of Plasmodium falciparum (GB4) proliferation (AID 504315). Further: nearly all actives have a fitted effect of over 50% in size. As to conditions: P. falciparum GB4 in erythrocytes, SYBR Green DNA, 72 h; series mostly up to 6.7 µM. Summed up: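 Parasite growth measured as SYBR Green DNA fluorescence (ex 485, em 535 nm) after overnight lysis following 72 h culture at 37 °C, 0.3% parasitemia, 2.5% hematocrit. Values normalized against DMSO and 0.29 uM artemisinin controls, with plate-stack correction.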
Regarding `COC(=O)N[C@@H](c1cccc(C)c1)[C@]1(C(C)=O)CCCC1=O`, the Potency result is “inactive”.
Same read-out and setting: under `CCN1C(=O)N[C@@H](c2ccco2)C(C(C)=O)=C1C` stands “inactive”; under `CCOC(=O)CN1C(=O)N[C@@H](c2ccco2)C(C(=O)OC)=C1C`, “inactive”; under `COCCN1C(=O)N(C)[C@@H](c2ccccc2)C(C(C)=O)=C1C`, “inactive”.
Same read-out and setting: to `COC(=O)C1=C(C(=O)OC)[C@@H]2N(Cc3ccccc3)c3ccccc3[C@@]23C[C@@H](C(=O)OC)N(C(=O)C2CCC2)C3=N1` belongs “inactive”; to `CC1(OC(=O)CCc2ccccc2)C(=O)C=C2C=C(c3ccc(C#N)cc3)N(C3CCCCC3)C=C2C1=O` (centres undefined), “inactive”.
Same read-out and setting: to `COC/C=C/C1=CC2=CC(=O)C(C)(OC(=O)c3cnc4ccccc4n3)C(=O)C2=CN1c1ccc(CO)cc1` (centres undefined) belongs “inactive”.
With `CCN1C(=O)N[C@@H](CCc2ccccc2)C(C(C)=O)=C1C`, the Potency entry is “inactive”.
The same measure, in the same setting: under `CCOC(=O)C=CCCCC=CC(=O)c1ccccc1` stands “inactive”.
On the same count and under the same terms, under `COC(=O)C1=C(C(=O)OC)[C@@H]2Nc3ccccc3[C@@]23C[C@@H](C(=O)OC)N(C(=O)NC2CCCC2)C3=N1` stands “inactive”.
